From PubChem BioAssay AID1159580 (chemical genetic matrix, 2015)
“And” between values parts separate entries of the source, which are not always exact repeats. Identical values can stand only once. Hit rate of the full screen: of about 5,500 compounds, about 2,000 (36%) were called active. About 18% were inconclusive and are not listed. No stated cut-off is given here; in the data, active means normalized growth mostly below about 0.91 (no sharp cut-off); inconclusive means no clear call, values can overlap the other calls; inactive means mostly above about 0.92. This is one part of the list.

Assay: chemical genetic growth profiling, strain panel (AID 1159580);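 further: tested at 20 µM; growth read once vehicle control cultures reached saturation at 30 °C; 1 = growth at the plate median or of vehicle wells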
Conditions: growth OD

Measured: normalized growth

CC1(C)O[C@@H]2CC3C4CCC5=CC(=O)CCC5(C)C4(F)C(O)CC3(C)[C@]2(C(=O)CCl)O1 (stereo partly specified)
inactive: S. cerevisiae deletion strains, locus YAL013W, strain DEP1, stronger effect = lower value 0.996 | S. cerevisiae deletion strains, locus YBR021W, strain FUR4, stronger effect = lower value 1.04 | S. cerevisiae deletion strains, locus YBR229C, strain ROT2, stronger effect = lower value 1 | S. cerevisiae deletion strains, locus YCL029C, strain bik1, stronger effect = lower value 1 | S. cerevisiae deletion strains, locus YDL035C, strain GPR1, stronger effect = lower value 0.979 | S. cerevisiae deletion strains, locus YDL074C, strain BRE1, stronger effect = lower value 1.02 | S. cerevisiae deletion strains, locus YDL101C, strain DUN1, stronger effect = lower value 0.994 | S. cerevisiae deletion strains, locus YDL134C, strain PPH21, stronger effect = lower value 0.994 | S. cerevisiae deletion strains, locus YDL185W, strain tfp1, stronger effect = lower value 0.967 | S. cerevisiae deletion strains, locus YDL192W, strain arf1, stronger effect = lower value 0.986 | S. cerevisiae deletion strains, locus YDR101C, strain arx1, stronger effect = lower value 1.03 | S. cerevisiae deletion strains, locus YDR150W, strain NUM1, stronger effect = lower value 0.981 | S. cerevisiae deletion strains, locus YDR162C, strain NBP2, stronger effect = lower value 0.963 | S. cerevisiae deletion strains, locus YDR318W, strain mcm21, stronger effect = lower value 0.979 | S. cerevisiae deletion strains, locus YDR388W, stronger effect = lower value 0.996 | S. cerevisiae deletion strains, locus YDR502C, strain sam2, stronger effect = lower value 0.99 | S. cerevisiae deletion strains, locus YEL061C, strain CIN8, stronger effect = lower value 0.998 | S. cerevisiae deletion strains, locus YER110C, stronger effect = lower value 0.975 | S. cerevisiae deletion strains, locus YER155C, strain BEM2, stronger effect = lower value 1.01 | S. cerevisiae deletion strains, locus YER167W, strain BCK2, stronger effect = lower value 0.994 | S. cerevisiae deletion strains, locus YGL078C, strain dbp3, stronger effect = lower value 0.993 | S. cerevisiae deletion strains, locus YGL086W, strain mad1, stronger effect = lower value 1.01 | S. cerevisiae deletion strains, locus YGL248W, strain PDE1, stronger effect = lower value 1 | S. cerevisiae deletion strains, locus YGR078C, strain PAC10, stronger effect = lower value 1.01 | S. cerevisiae deletion strains, locus YGR135W, strain pre9, stronger effect = lower value 0.973 | S. cerevisiae deletion strains, locus YGR252W, strain gcn5, stronger effect = lower value 1.02 | S. cerevisiae deletion strains, locus YHR030C, strain SLT2, stronger effect = lower value 0.985 and 1 | S. cerevisiae deletion strains, locus YHR079C, strain IRE1 (second series), stronger effect = lower value 0.992 | S. cerevisiae deletion strains, locus YHR079C, strain IRE1, stronger effect = lower value 1 | S. cerevisiae deletion strains, locus YHR094C, strain hxt1, stronger effect = lower value 0.998 | S. cerevisiae deletion strains, locus YHR129C, strain ARP1, stronger effect = lower value 0.996 | S. cerevisiae deletion strains, locus YHR200W, strain rpn10, stronger effect = lower value 0.988 | S. cerevisiae deletion strains, locus YIL066C, strain RNR3, stronger effect = lower value 1 | S. cerevisiae deletion strains, locus YIL073C, strain SPO22, stronger effect = lower value 0.889 | S. cerevisiae deletion strains, locus YIL125W, strain kgd1, stronger effect = lower value 1.01 | S. cerevisiae deletion strains, locus YIR030C, strain dcg1, stronger effect = lower value 0.983 | S. cerevisiae deletion strains, locus YJL095W, strain BCK1, stronger effect = lower value 1.03 and 1.02 | S. cerevisiae deletion strains, locus YJL134W, strain LCB3, stronger effect = lower value 0.989 | S. cerevisiae deletion strains, locus YJL168C, strain set2, stronger effect = lower value 1 | S. cerevisiae deletion strains, locus YJL187C, strain SWE1 (second series), stronger effect = lower value 1.01 | S. cerevisiae deletion strains, locus YJR043C, strain POL32, stronger effect = lower value 1.01 | S. cerevisiae deletion strains, locus YJR066W, strain TOR1, stronger effect = lower value 0.972 | S. cerevisiae deletion strains, locus YKL009W, strain mrt4, stronger effect = lower value 0.956 | S. cerevisiae deletion strains, locus YKL068W, stronger effect = lower value 0.98 | S. cerevisiae deletion strains, locus YKL085W, strain MDH1 (second series), stronger effect = lower value 0.975 | S. cerevisiae deletion strains, locus YKL085W, strain MDH1, stronger effect = lower value 0.975 | S. cerevisiae deletion strains, locus YKL190W, strain CNB1, stronger effect = lower value 0.977 | S. cerevisiae deletion strains, locus YKR001C, strain vps1, stronger effect = lower value 1.01 | S. cerevisiae deletion strains, locus YLR039C, strain RIC1, stronger effect = lower value 0.938 | S. cerevisiae deletion strains, locus YLR058C, strain SHM2, stronger effect = lower value 0.991 | S. cerevisiae deletion strains, locus YLR102C, strain apc9, stronger effect = lower value 0.995 | S. cerevisiae deletion strains, locus YLR113W, strain HOG1, stronger effect = lower value 1.04 | S. cerevisiae deletion strains, locus YLR262C, strain YPT6, stronger effect = lower value 0.942 | S. cerevisiae deletion strains, locus YLR268W, strain sec22, stronger effect = lower value 0.99 | S. cerevisiae deletion strains, locus YLR330W, strain CHS5, stronger effect = lower value 0.996 | S. cerevisiae deletion strains, locus YLR342W, strain FKS1 (second series), stronger effect = lower value 1.01 | S. cerevisiae deletion strains, locus YLR371W, strain rom2, stronger effect = lower value 1 | S. cerevisiae deletion strains, locus YLR418C, strain cdc73, stronger effect = lower value 0.944 | S. cerevisiae deletion strains, locus YML016C, strain PPZ1, stronger effect = lower value 1 | S. cerevisiae deletion strains, locus YML032C, strain rad52, stronger effect = lower value 1.01 | S. cerevisiae deletion strains, locus YML124C, strain tub3, stronger effect = lower value 1 | S. cerevisiae deletion strains, locus YMR078C, strain ctf18, stronger effect = lower value 0.99 | S. cerevisiae deletion strains, locus YMR223W, strain ubp8, stronger effect = lower value 0.97 | S. cerevisiae deletion strains, locus YMR263W, strain SAP30, stronger effect = lower value 1 | S. cerevisiae deletion strains, locus YMR307W, strain GAS1, stronger effect = lower value 1.01 | S. cerevisiae deletion strains, locus YNL067W, strain RPL9B, stronger effect = lower value 1.02 | S. cerevisiae deletion strains, locus YNL153C, strain GIM3, stronger effect = lower value 1.06 | S. cerevisiae deletion strains, locus YNL183C, strain NPR1, stronger effect = lower value 0.972 | S. cerevisiae deletion strains, locus YNL233W, strain BNI4, stronger effect = lower value 1.04 | S. cerevisiae deletion strains, locus YNL250W, strain rad50, stronger effect = lower value 0.987 | S. cerevisiae deletion strains, locus YNL271C, strain bni1, stronger effect = lower value 0.986 | S. cerevisiae deletion strains, locus YNL298W, strain CLA4, stronger effect = lower value 0.994 | S. cerevisiae deletion strains, locus YNL307C, strain MCK1, stronger effect = lower value 0.995 | S. cerevisiae deletion strains, locus YNR052C, strain pop2, stronger effect = lower value 0.985 | S. cerevisiae deletion strains, locus YOL006C, strain TOP1, stronger effect = lower value 1.01 | S. cerevisiae deletion strains, locus YOL012C, strain htz1 0.917 | S. cerevisiae deletion strains, locus YOL147C, strain pex11, stronger effect = lower value 0.996 | S. cerevisiae deletion strains, locus YOR061W, strain CKA2, stronger effect = lower value 0.994 | S. cerevisiae deletion strains, locus YOR069W, strain VPS5, stronger effect = lower value 0.99 | S. cerevisiae deletion strains, locus YOR136W, strain idh2, stronger effect = lower value 0.995 | S. cerevisiae deletion strains, locus YOR144C, strain elg1, stronger effect = lower value 1.01 | S. cerevisiae deletion strains, locus YOR184W, strain ser1, stronger effect = lower value 0.958 | S. cerevisiae deletion strains, locus YOR231W, strain MKK1, stronger effect = lower value 1.02 | S. cerevisiae deletion strains, locus YOR316C, strain cot1, stronger effect = lower value 0.983 | S. cerevisiae deletion strains, locus YPL256C, strain CLN2, stronger effect = lower value 0.989 | S. cerevisiae deletion strains, locus YPR119W, strain clb2, stronger effect = lower value 0.997 | S. cerevisiae deletion strains, locus YPR141C, strain kar3, stronger effect = lower value 0.99 | S. cerevisiae deletion strains, locus YPR163C, strain tif3, stronger effect = lower value 0.993 | S. cerevisiae deletion strains, locus YPR167C, strain met16, stronger effect = lower value 0.984 | S. cerevisiae deletion strains, strain wtn01, stronger effect = lower value 0.987 | S. cerevisiae strains, strain wild type, stronger effect = lower value 0.994
